The entries come from a sample that favours the strongest signals as a whole.
Experiments:
Assay in all cases: glycan array binding signal (z-score within array); higher = stronger binding
Settings in all cases: glycan notation: IUPAC condensed, linker removed
[1] = molecular target: Fuc(a1-2)Gal(b1-4)GlcNAc(b1-2)Man(a1-3)[Fuc(a1-2)Gal(b1-4)GlcNAc(b1-2)Man(a1-6)]Man(b1-4)GlcNAc(b1-4)GlcNAc
Outline: (§1)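 The binding signal is a Z-score computed within each array and averaged over linkers. Arrays of the same protein sequence at different concentrations or buffers were also averaged together. Data originate from 3228 arrays in the Consortium for Functional Glycomics database, kept only where the protein sequence was available.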

[2] = molecular target: Fuc(a1-2)Gal(b1-4)[Fuc(a1-3)]GlcNAc(b1-2)Man(a1-3)[Fuc(a1-2)Gal(b1-4)[Fuc(a1-3)]GlcNAc(b1-2)Man(a1-6)]Man(b1-4)GlcNAc(b1-4)GlcNAc
Outline: as §1

Fuc(a1-2)[Gal(a1-3)]Gal = molecular target: Fuc(a1-2)[Gal(a1-3)]Gal
Outline: as §1

[3] = molecular target: Fuc(a1-2)[Gal(a1-3)]Gal(b1-4)GlcNAc(b1-2)Man(a1-3)[Fuc(a1-2)[Gal(a1-3)]Gal(b1-4)GlcNAc(b1-2)Man(a1-6)]Man(b1-4)GlcNAc(b1-4)GlcNAc
Outline: as §1

[4] = molecular target: Fuc(a1-2)[GalNAc(a1-3)]Gal(b1-4)GlcNAc(b1-2)Man(a1-3)[GalNAc(a1-3)[Fuc(a1-2)]Gal(b1-4)GlcNAc(b1-2)Man(a1-6)]Man(b1-4)GlcNAc(b1-4)GlcNAc
Outline: as §1

[5] = molecular target: Fuc(a1-2)[GalNAc(a1-3)]Gal(b1-4)GlcNAc(b1-3)Gal(b1-4)GlcNAc
Outline: as §1

[6] = molecular target: Fuc(a1-3)[Gal(b1-4)]GlcNAc(b1-2)Man(a1-6)[Gal(b1-4)GlcNAc(b1-2)Man(a1-3)]Man(b1-4)GlcNAc(b1-4)GlcNAc
Outline: as §1

[7] = molecular target: Fuc(a1-3)[Gal(b1-4)]GlcNAc6S
Outline: as §1

[8] = molecular target: Fuc(a1-3)[Gal3S(b1-4)]GlcNAc
Outline: as §1

[9] = molecular target: Gal(a1-3)Gal(b1-4)[Fuc(a1-3)]GlcNAc(b1-2)Man(a1-3)[Gal(a1-3)Gal(b1-4)[Fuc(a1-3)]GlcNAc(b1-2)Man(a1-6)]Man(b1-4)GlcNAc(b1-4)GlcNAc
Outline: as §1

Gal(a1-4)Gal(b1-4)GlcNAc = molecular target: Gal(a1-4)Gal(b1-4)GlcNAc
Outline: as §1

Gal(b1-2)Gal = molecular target: Gal(b1-2)Gal
Outline: as §1

[10] = molecular target: Gal(b1-3)GlcNAc(b1-2)Man(a1-3)[Gal(b1-3)GlcNAc(b1-2)Man(a1-6)]Man(b1-4)GlcNAc(b1-4)GlcNAc
Outline: as §1

[11] = molecular target: Gal(b1-3)[Neu5Ac(b2-6)]GalNAc
Outline: as §1

[12] = molecular target: Gal(b1-4)GalNAc(a1-3)[Fuc(a1-2)]Gal(b1-4)GlcNAc
Outline: as §1

GlcA(b1-6)Gal = molecular target: GlcA(b1-6)Gal
Outline: as §1

[13] = molecular target: GlcNAc(a1-4)Gal(b1-4)GlcNAc(b1-3)Gal(b1-4)[Fuc(a1-3)]GlcNAc(b1-3)Gal(b1-4)[Fuc(a1-3)]GlcNAc
Outline: as §1

[14] = molecular target: Neu5Ac(a2-3)Gal(b1-3)GalNAc
Outline: as §1

[15] = molecular target: Neu5Ac(a2-3)Gal(b1-3)GalNAc6S
Outline: as §1

[16] = molecular target: Neu5Ac(a2-3)Gal(b1-3)GlcNAc
Outline: as §1

[17] = molecular target: Neu5Ac(a2-3)Gal(b1-3)GlcNAc6S
Outline: as §1

[18] = molecular target: Neu5Ac(a2-3)Gal(b1-3)[Fuc(a1-4)]GlcNAc(b1-3)Gal(b1-4)[Fuc(a1-3)]GlcNAc
Outline: as §1

[19] = molecular target: Neu5Ac(a2-3)Gal(b1-4)GlcNAc(b1-3)Gal(b1-4)GlcNAc(b1-3)Gal(b1-4)GlcNAc
Outline: as §1

[20] = molecular target: Neu5Ac(a2-3)Gal(b1-4)[Fuc(a1-3)]GlcNAc(b1-6)[Gal(b1-3)]GalNAc
Outline: as §1

[21] = molecular target: Neu5Ac(a2-3)Gal(b1-4)[Fuc(a1-3)]GlcNAc(b1-6)[Neu5Ac(a2-3)Gal(b1-3)]GalNAc
Outline: as §1

Neu5Ac(a2-3)GalNAc = molecular target: Neu5Ac(a2-3)GalNAc
Outline: as §1

[22] = molecular target: Neu5Ac(a2-6)Gal(b1-4)GlcNAc(b1-2)Man(a1-3)Man(b1-4)GlcNAc(b1-4)GlcNAc
Outline: as §1

[23] = molecular target: Neu5Ac(a2-6)Gal(b1-4)GlcNAc6S
Outline: as §1

[24] = molecular target: Neu5Ac(b2-6)Gal(b1-4)GlcNAc
Outline: as §1

Neu5Gc(a2-3)Gal(b1-4)Glc = molecular target: Neu5Gc(a2-3)Gal(b1-4)Glc
Outline: as §1

Neu5Gc(a2-6)GalNAc = molecular target: Neu5Gc(a2-6)GalNAc
Outline: as §1

B1: Neuropilin-1 (Rattus norvegicus), Q9QWJ9 (protein)
chain: MERGLPLLCATLALALALAGAFRSDKCGGTIKIENPGYLTSPGYPHSYHPSEKCEWLIQAPEPYQRIMINFNPHFDLEDRDCKYDYVEVIDGENEGGRLWGKFCGKIAPSPVVSSGPFLFIKFVSDYETHGAGFSIRYEIFKRGPECSQNYTAPTGVIKSPGFPEKYPNSLECTYIIFAPKMSEIILEFESFDLEQDSNPPGGVFCRYDRLEIWDGFPEVGPHIGRYCGQKTPGRIRSSSGILSMVFYTDSAIAKEGFSANYSVLQSSISEDFKCMEALGMESGEIHSDQITASSQYGTNWSVERSRLNYPENGWTPGEDSYREWIQVDLGLLRFVTAVGTQGAISKETKKKYYVKTYRVDISSNGEDWITLKEGNKAIIFQGNTNPTDVVFGVFPKPLITRFVRIKPASWETGISMRFEVYGCKITDYPCSGMLGMVSGLISDSQITASNQGDRNWMPENIRLVTSRTGWALPPSPHPYINEWLQVDLGDEKIVRGVIIQGGKHRENKVFMRKFKIAYSNNGSDWKMIMDDSKRKAKSFEGNNNYDTPELRAFTPLSTRFIRIYPERATHSGLGLRMELLGCEVEVPTAGPTTPNGNPVDECDDDQANCHSGTGDDFQLTGGTTVLATEKPTIIDSTIQSEFPTYGFNCEFGWGSHKTFCHWEHDSHAQLRWRVLTSKTGPIQDHTGDGNFIYSQADENQKGKVARLVSPVVYSQSSAHCMTFWYHMSGSHVGTLRVKLHYQKPEEYDQLVWMVVGHQGDHWKEGRVLLHKSLKLYQVIFEGEIGKGNLGGIAVDDISINNHIPQEDCAKPTDLDKKNTEIKIDETGSTPGYEEGKGDKNISRKPGNVLKTLDPILITIIAMSALGVLLGAVCGVVLYCACWHNGMSERNLSALENYNFELVDGVKLKKDKLNPQSNYSEA
glycan array binding signal (z-score) [1]: 7.46
glycan array binding signal (z-score) [2]: 2.97
glycan array binding signal (z-score) (Fuc(a1-2)[Gal(a1-3)]Gal): -0.352
glycan array binding signal (z-score) [3]: 7.21
glycan array binding signal (z-score) [4]: 5.38
glycan array binding signal (z-score) [5]: -0.035
glycan array binding signal (z-score) [6]: -0.363
glycan array binding signal (z-score) [7]: 0.233
glycan array binding signal (z-score) [8]: -0.201
glycan array binding signal (z-score) [9]: 4.58
glycan array binding signal (z-score) (Gal(a1-4)Gal(b1-4)GlcNAc): -0.229
glycan array binding signal (z-score) (Gal(b1-2)Gal): -0.273
glycan array binding signal (z-score) [10]: -0.258
glycan array binding signal (z-score) [11]: -0.235
glycan array binding signal (z-score) [12]: 0.018
glycan array binding signal (z-score) (GlcA(b1-6)Gal): -0.148
glycan array binding signal (z-score) [13]: 2.61
glycan array binding signal (z-score) [14]: -0.323
glycan array binding signal (z-score) [15]: -0.301
glycan array binding signal (z-score) [16]: -0.274
glycan array binding signal (z-score) [17]: -0.371
glycan array binding signal (z-score) [18]: 0.102
glycan array binding signal (z-score) [19]: -0.331
glycan array binding signal (z-score) [20]: 8.12
glycan array binding signal (z-score) [21]: 4.25
glycan array binding signal (z-score) (Neu5Ac(a2-3)GalNAc): -0.28
glycan array binding signal (z-score) [22]: -0.309
glycan array binding signal (z-score) [23]: -0.311
glycan array binding signal (z-score) [24]: -0.253
glycan array binding signal (z-score) (Neu5Gc(a2-3)Gal(b1-4)Glc): -0.189
glycan array binding signal (z-score) (Neu5Gc(a2-6)GalNAc): -0.331

Reference: the supplement of paper PMC8728848
